The list is not random: actives were taken first. Their share in the collection is about 12%.
FMDV inh = High Throughput Screening for Foot and Mouth Disease Virus Antivirals; FMDV antiviral cell-based qHTS; Potency, µM (series often up to 57.9 µM), without a hit: at the highest dose activity change, negative = inhibition, hits mostly inhibitors; 1.2% of 410,000 active; calls by dose curve; tested in HEK293T cells; also: read-out not given here; potency is read from the fitted curve at half-maximal effect; % is scaled to controls: 0 for no effect and ±100 for the full control effect; nearly all actives have a fitted effect of over 45% in size
Shiga inhibitor = A qHTS for Small Molecule Inhibitors of Shiga Toxin. Vero cells, Shiga toxin protein synthesis inhibition reporter. inhibition, % at 38.7 µM. 9.2% of 290,000 active; in the data active = inhibition mostly above about 28%, no sharp cut-off; inactive = mostly below about 43%; also: 0% is about no effect
Sm TGR block = qHTS Assay for the Inhibitors of Schistosoma Mansoni Peroxiredoxins; Schistosoma mansoni thioredoxin glutathione reductase (TGR), Q962Y6; purified TGR, DTNB reduction, TNB absorbance 405 nm; Potency, µM (doses to about 114 µM), inactives show at the highest dose activity change, negative = inhibition, most hits filed as inhibitors; 3% of 360,000 active; AID 485364, 2010; active = well fitted inhibition curve with a large enough effect; inconclusive = small, poorly fitted or top-dose-only effect; inactive = no such curve, though single readings can be large or run the other way; also: potency is read from the fitted curve at half-maximal effect; % is scaled to controls: 0 for no effect and ±100 for the full control effect; nearly all actives have a fitted effect of over 60% in size
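Kinetic colorimetric format: TGR-catalysed, NADPH-driven DTNB reduction monitored via TNB absorbance. Enzyme dispensed at 20 nM; compound exposure 15 min at room temperature before reaction start.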
CHX counter = Cycloheximide Counterscreen for Small Molecule Inhibitors of Shiga Toxin. cell reporter, cycloheximide protein synthesis inhibition counterscreen. max response, %. 12% of 300,000 active. AID 2314, 2010; in the data active = max response mostly above about 13%, no sharp cut-off; inactive = mostly below about 14%; also: read at 38.3 µM for the half of the compounds with a filed dose; 0% is about no effect
The depositor's hits bear a star; ? = inconclusive; nt = no result shown; [ ] = remark or other dose.

SMILES	FMDV inh	Shiga inhibitor	Sm TGR block	CHX counter
Cc1ccc(S(=O)(=O)c2nc(C(C)(C)C)oc2N2CCOCC2)cc1	-8.6%	-1.8	1.12µM*	-1.7
CCOC(=O)c1ccc(NS(=O)(=O)N2CCCCCC2)cc1	16.5%	73.8*	4.2%	32.2*
CCOc1ccccc1C=C1SC(=S)N(CC)C1=O	-8.5%	nt	nt	nt
CS/C(N)=N/C(=S)Nc1cccc(Cl)c1	8.5%	94.5*	31.9%	36.1*
C/C(=C\C(=O)c1ccc(Br)cc1)NNC(=O)c1ccccc1	-15.6%	nt	nt	nt
Cn1ccc2cc(S(=O)(=O)N3CCN(C(=O)Nc4ccccc4F)CC3)ccc21	-3.1%	nt	3.4%	nt
Cc1ccnc(Nc2nc(-c3ccc(Cl)cc3)cs2)c1	-8.6%	41.8*	2.1%	38.0*
CCCn1nnc(NC(=O)c2ccc(-c3ccccc3)cc2)n1	nt	100.1*	-7.4%	20.6*
COC(=O)Cn1cnc2c(cnn2-c2ccc(C)cc2)c1=O	16.9%	68.8*	0.0%	48.4*
CN(C(=S)Nc1ccccc1)c1ccccc1	-16.6%	-7.8	-31.0%	-2.9
CC(C)c1ccc(NC(=O)CSC2=Nc3ccccc3C3=NC(CC(=O)NCc4ccco4)C(=O)N23)cc1 (stereo not drawn)	?	nt	-2.5%	nt
CC(=O)N1CCN(c2ccc(NC(=S)NC(=O)c3ccc(C)c([N+](=O)[O-])c3)cc2)CC1	-17.7%	-10.9	11.2µM*	1.1
O=C(NCC1Cc2cccc(-c3ncccn3)c2O1)C1CCCO1 (stereo not drawn)	-2.1%	nt	nt	nt
Nc1nc2ccccc2n1C(=O)c1cccs1	11.7%	91.3*	9.1%	50.6*
CCN(Cc1ccncc1)Cc1ccc2c(c1)CN(C(=O)c1ccc(OC)cc1)CCO2	-13.0%	nt	nt	nt
O=C(COC(=O)c1n[nH]c2ccccc12)Nc1ccc([N+](=O)[O-])cc1	25.1%	22.7*	-1.2%	10.5
COc1cccc(NC(=O)c2cc3c(-c4ccc(Cl)cc4)nn(C)c3s2)c1	?	nt	0.8%	nt
Cc1ccnc(NC(=O)c2cccc(OC(F)F)c2)n1	34.9%	69.1*	7.3%	20.2
CNC(CC(=O)c1ccc([N+](=O)[O-])cc1)C(Cl)(Cl)Cl (stereo not drawn)	31.6µM*	-2.4	0.447µM*	6.5
O=C(CSc1ccc(-c2ccccn2)nn1)Nc1cccc(F)c1	-6.1%	31.7*	0.9%	41.6*
CCSc1nnc(NC(=O)CCn2c(=O)oc3ccccc32)s1	?	-14.7	0.8%	-1.4
CCn1c(=O)cc(OCC(=O)NCc2ccc(F)cc2Cl)c2ccccc21	-7.1%	nt	-3.1%	nt
COc1ccc(S(=O)(=O)N(CC(=O)Nc2cc(C)cc(C)c2)c2ccc(Cl)cc2)cc1	0.0%	nt	-5.3%	nt
O=C(N/N=C/c1ccc(Cl)cc1)Nc1ccccc1	8.0%	50.0*	-22.3%	39.3*
COc1ccc(-c2cc3ncnc(Cl)c3s2)cc1	-4.1%	57.7	-17.6%	32.6*
SMILES	FMDV inh	Shiga inhibitor	Sm TGR block	CHX counter
CN(C(=S)Nc1ccc(Oc2ccccc2)cc1)c1ccc(O)cc1	?	17.3	39.8µM*	15.5
Cc1c(/C=N\NC(=O)c2c[nH]c3ccccc23)cnn1C	15.2%	46.3*	2.2%	15.4*
CCn1ncc(-c2csc(N)n2)c1C	0.0%	31.2	6.6%	25.9*
O=C(Nc1nc(-c2ccccc2)cs1)Nc1ccc(F)cc1F	-8.0%	59.3*	52.6%	27.7*
Cc1cccc(NC(=O)C2CCCN(c3nnc(-n4c(C)ccc4C)s3)C2)c1C (stereo not drawn)	-25.8%	nt	-32.1%	nt
COc1ccc(CC(=O)Nc2cc(Cl)ccc2O)cc1	nt	7.7	-26.3%	10.9*
CCN(CC)S(=O)(=O)c1ccc2c(c1)N(CC(=O)NCc1ccccc1)C(=O)C1CCCCN21 (stereo not drawn)	0.0%	nt	3.1%	nt
CCOC(=O)C1CCCN(C(=O)c2cccc(NC(=O)c3nsc4ccccc34)c2)C1 (stereo not drawn)	15.2%	nt	5.2%	nt
Cc1oc(-c2cccc(Cl)c2)nc1CS(=O)(=O)CC(=O)NC1CCCC1	-5.4%	-8.8	44.7µM*	-2.9
COc1ccc(/C=N/N=C2/NC(=O)CC(C(=O)O)S2)cc1 (stereo not drawn)	-3.8%	-3.6	-9.8%	1.0
COc1ccc(CCn2cc3c(c2-c2ccccc2Br)c(=O)n(C)c(=O)n3C)cc1OC	0.0%	nt	-17.2%	nt
COc1ccc(NC(=O)Nc2ccccc2F)cc1Cl	34.1%	99.0*	11.3%	32.4*
COc1ccc(C(=O)Nc2ccc(S(=O)(=O)N3CCOCC3)cc2)cc1	4.3%	nt	nt	nt
CC(NCc1ccc(S(N)(=O)=O)cc1)C(=O)Nc1cccc(Cl)c1 (stereo not drawn)	-14.0%	-1.6	0.6%	-1.4
CNCCCCCCCCSc1nc(C(C)C)ccc1C(=O)c1cccs1	49.1%	nt	nt	nt
COc1cccc(-c2cc(C(=O)N3C(C)CCCC3C)no2)c1 (stereo not drawn)	80.8%	72.1*	-4.4%	99.6*
Cc1ccc(/C=C(/C#N)C(=O)NC(=O)Oc2ccccc2)cc1	38.6%	17.4	1.2%	15.8
O=C(Nc1ccccc1Cc1ccccc1)c1oc2ccccc2c1COc1ccccc1	?	-4.4	-3.3%	-1.9
COc1ccc(N=Cc2ccc(-c3ccccc3)o2)cc1	23.8%	11.0	4.2%	16.3*
COc1ccccc1CCNC(=O)Cc1c(C)c2cc(Cl)c(O)cc2oc1=O	-15.3%	nt	9.7%	nt
C#CCOCCOCCOCCNc1nc(N2CCN(C(=O)CCCCCCCCCCNC(=O)[C@H](CCCCN)n3cc(C[C@@H](C)CC)nn3)CC2)nc(N2CCN(C(=O)CCCCCCCCCCNC(=O)[C@H](CCCN=C(N)N)n3cc(C[C@@H](C)CC)nn3)CC2)n1	-41.2%	nt	?	nt
CC(C)C(=O)Nc1ccc(NC(=O)c2ccc([N+](=O)[O-])cc2Cl)cc1	-11.4%	-2.0	-10.5%	-1.0
CSc1ccc(C(=O)N2CCc3ccc(NC(=O)c4ccccn4)cc3C2)cc1	-11.9%	106.6*	7.8%	58.4*
Cc1occc1C(=O)OCC(=O)Nc1ccc(F)cc1	25.0%	75.0	-17.4%	36.2*
CCC(C)(C)n1nnnc1C(c1cc(OC)ccc1OC)N1CCN(Cc2ccccc2)CC1 (stereo not drawn)	-1.2%	-6.1	31.6µM*	-4.9
COc1ccc(CCNC(=O)c2noc3c2CCCC3)cc1OC	-2.5%	2.2	-0.7%	9.1*
COc1cccc(N2CCN(CC(=O)Nc3nnc(-c4ccccc4)s3)CC2)c1	15.8µM*	0.6	4.2%	-2.5
COC(=O)c1cc(=O)n(Cc2ccco2)c(=Nc2ccc(F)c(Cl)c2)s1	?	-14.0	?	-5.0
COc1ccc(-c2nc(NC(=O)c3cc(C(C)(C)C)nn3C)sc2C)cc1	28.2µM*	13.8	12.1%[11.4 µM]	6.4
